Bioassay records as filed in PubChem BioAssay.
Tgondii IFNg = inhibitors of Toxoplasma gondii growth with IFN-gamma | Toxoplasma gondii growth in IFN-gamma-treated host cells; active compounds read low | actives 3.8% (n = 69,000) | activity change, negative = inhibition, % (test concentration not listed); in the data active = activity change below about -70%, passing the limit was not always enough;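 also: host cells are HeLa cells infected with Toxoplasma gondii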
Active calls of the source: *; i = inactive. The entries come from a sample that favours hits as a whole.

SMILES	Tgondii IFNg
CCC1=N[C@]2(CC[C@@H]3CN(c4ncccn4)C[C@H]32)C(=O)N1CC1CC1	-18
CS(=O)(=O)N1CCc2cc(NC(=O)C3CC(=O)N(Cc4ccncc4)C3)ccc21 (centres undefined)	10
CCCCCN(C)C(=O)c1ncn2c1CN(CC1CC1)S(=O)(=O)c1ccccc1-2	-1
CC1CCCC=C1N(C(=O)c1ccco1)C(C(=O)NC1CCCCC1)c1cccnc1 (centres undefined)	-6
CCOC(=O)c1[nH]c(CSc2ncnc3sc(C)c(C)c23)c(C(=O)OCC)c1C	-26
CCS(=O)(=O)N1CCOCC2(CCC(Cn3cncn3)O2)C1 (centres undefined)	-40
N#Cc1cccc(C(=O)N2Cc3nccn3CC(Cn3cccn3)C2)c1 (centres undefined)	-65
Cc1nc(CC(NC(=O)c2cc(C(C)(C)C)[nH]n2)c2ccc(Cl)cc2)cc(=O)[nH]1 (centres undefined)	7
O=C(Nc1ccc(Cl)cc1)c1cnc(NC2CCCCC2)cc1C(F)(F)F	-110*
Cc1ccc2nc(CN(C)c3ncnc4c3CCN(C(=O)C3CC3)C4)[nH]c2c1	0
Nc1nc(Cl)nc2c1ncn2C1OC(CO)C(O)C1F (centres undefined)	-78*
Cc1cc(Nc2cc(N3CCN(C)CC3)nc(/C=C/c3ccccc3)n2)n[nH]1	-74*
O=C(CC1COCCN1)N1CCC2(CCc3ccccc32)CC1 (centres undefined)	4
CC(=O)Nc1cccc(-c2cnn3cccnc23)c1	-50
Clc1ccc(-n2ncc3c(NC4CCCCCCCCCCC4)ncnc32)cc1	11
CC1NC(=O)COC12CCN(C(=O)c1ccc[nH]1)CC2 (centres undefined)	-1
O=C(CSc1cccc2cccnc12)OCC(=O)c1ccccc1	-89*
CC1=C(C(=O)NCCCN2CC(C)CC(C)C2)C2(CCCCCC2)OC1=O (centres undefined)	58
CCN(CC)Cc1cn2c(n1)CN(C(=O)Cc1cccs1)CC2	5
CCCC(=O)N1CCc2c([nH]c3ccccc23)C1c1ccc(SC)cc1 (centres undefined)	-24
COc1ccccc1OCc1nc(Cc2ccccc2)n[nH]1	17
CC1CCCCN1S(=O)(=O)c1ccc2c(c1)CCC(=O)N2CC(=O)N1CCC2(CC1)OCCO2 (centres undefined)	-14
CCSc1nc2c(c(=O)n1C)C1(CCCCC1)Cc1ccccc1-2	-73*
O=C(Nc1ccc(Cl)cc1)c1csnn1	28
CCCCC(=O)N1CCC2(CC1)Nc1cc(OC)ccc1-n1cccc12	-16
SMILES	Tgondii IFNg
Fc1ccc(C(CCCN2CCN3CCCCC3C2)c2ccc(F)cc2)cc1 (centres undefined)	-62
CCOc1ccc(NC(=O)Nc2ccc(-c3nc(-c4ccccc4)co3)cc2)cc1	6
O=C(Nc1ccc(Br)cc1F)N1CCC2(CC1)Nc1ccccc1-n1cccc12	i
Cc1nc2c(c(=O)[nH]1)CCN(Cc1cccn1Cc1ccccc1F)C2	15
O=C(Nc1ccc(Cl)cc1)Nc1ccno1	-11
O=C(O)c1cc(-c2ccc3c(c2)OCO3)n[nH]1	5
O=C(c1ccccc1Cl)N1CCN(S(=O)(=O)c2cc3c4c(c2)CCN4C(=O)CC3)CC1	41
CCOc1ccccc1-c1cc(C)cnc1-n1cnnc1	-2
Cc1c(C(=O)NCCCN2CCOCC2)cc(C(C)(C)C)n1-c1ccccc1	-18
CCOCC12CCCOC1CCN(C(=O)C1=CCCC1)C2 (centres undefined)	26
CC(Cn1cnc2ccccc21)C(=O)N1CCN(Cc2ccccn2)CC1 (centres undefined)	15
C=CCN1CCO[C@H]2[C@H]1CC[C@H]2OCc1csc(C)n1	i
Cc1cccc(C2c3[nH]c4ccccc4c3CCN2Cc2cccnc2)c1 (centres undefined)	24
COc1ccc(CCC(=O)N2CCC3(CC2)Nc2cc(F)ccc2-n2cccc23)cc1	-75*
CCOc1ccccc1CN(C)Cc1cc(-c2ccncc2)no1	21
CCOc1ccccc1-c1nc(CN2CCc3c(sc4c3CCCC4)C2c2ccccc2)c(C)o1 (centres undefined)	85
Cc1[nH]n(-c2ccccc2)c(=O)c1C(=O)c1ccccc1	98
COc1cccc(NC(=O)c2nc(Nc3ccccc3)c3ccccc3n2)c1	-76*
CC(=O)Nc1ccc(Nc2nc(-c3nnc(-c4ccc(Cl)cc4)o3)nc3ccccc23)cc1	62
Cc1ccc2nc(-c3cccc(NC(=O)CN(C)Cc4ccccn4)c3)[nH]c2c1	152
O=C(c1ccc(Cl)s1)N1CCC2(CC1)Nc1cccnc1NC2=NC1CCCC1	27
O=C1CC(c2cccc(Br)c2)c2cc3c(cc2N1)CCC3 (centres undefined)	-83*
O=C(c1cn2c(n1)COCC2)N1CCN(c2cccc(Cl)c2)CC1	10
COC(=O)Nc1nc2ccc(C(=O)c3ccccc3C(=O)OC(C)C)cc2[nH]1	-101*
CC(C)c1ccc(NC(=O)CN2C(=O)CCc3cc(S(=O)(=O)N4CCCCC4C)ccc32)cc1 (centres undefined)	-75*
SMILES	Tgondii IFNg
Cc1cc(C)c(-c2nccn2Cc2cccnc2-n2cncn2)cc1C	-15
CCOc1ccc(-c2nc(CN(c3ccccc3OCC)S(=O)(=O)c3ccccc3)c(C)o2)cc1	1
Cc1cc(-c2ccc(-c3ccn[nH]3)cc2)cnc1-n1cnnc1	-77*
Cc1oc(-c2cccc(Cl)c2)nc1CN1CCN(C(=O)NCCc2ccccc2)CC1	-49
COc1ccc(-c2nc3c(s2)CN(S(=O)(=O)c2cccs2)CC3)cc1	-94*
O=C(NCCc1csc(-c2ccc(F)cc2)n1)C(=O)Nc1ccccc1	-43
O=C(NC1CCN(Cc2ccccc2)CC1)c1csc(-c2ccc(N3CCCC3)nc2)n1	-85*
COc1ccccc1-c1nc(Cc2noc(-c3ccccn3)n2)c(C)o1	28
Cc1nc(N2CCN(C)CC2)ncc1C(=O)N1C[C@H]2C[C@H](O)[C@@H](O)C[C@H]2C1	6
O=C1CC(Sc2ccc(Cl)cc2)C(=O)N1c1cc(F)c(Br)cc1F (centres undefined)	-85*
CCN1C(=O)CCc2cc(NS(=O)(=O)Cc3ccc(Cl)cc3)ccc21	-41
Cc1cc2nc3ccccc3c(=O)n2c(SCc2ccc(Cl)cc2Cl)n1	4
COc1cc2c(cc1C1CC(=O)Nc3cc(O)c(C)cc31)CCC2 (centres undefined)	0
CNC(=O)Cn1cc(-c2cccc3ccnn23)cn1	3
COc1ccc(S(=O)(=O)Nc2ccc3c(c2)C(=O)N([C@@H](C)CO)C[C@@H](C)[C@@H](CN(C)S(=O)(=O)c2ccc(Cl)cc2)OCCCC[C@H](C)O3)cc1	-128*
O=C(Nc1ccc(OCc2ccccc2F)cc1)c1ccc(-n2cnnc2)cc1	34
CCc1ccc(-c2c(-c3ccccc3)ncn2CCc2nn[nH]n2)nc1	9
